From PubChem BioAssay (NCATS) come the findings set out here.

Results filed as inconclusive are left out. Entries that show only a call come without a potency. The source made the active and inactive calls. Calls follow the shape of the dose curve; as a rule, active = well fitted cell-killing curve with a large enough effect; inconclusive = small, poorly fitted or top-dose-only effect, or effect the other way; inactive = no such curve, though single readings can be large or run the other way.
Potency is read from the fitted curve at half-maximal effect.

A short description of one assay: Quantitative High-Throughput drug screen in 47 multiple myeloma cell lines against the NCATS MIPE library collection: Delta47_JCRB cell viability assay (AID 1918925; also: nearly all actives have a fitted effect of over 45% in size). The note with it: Delta47 myeloma viability, CellTiter-Glo ATP, 48 h; series mostly up to 45.8 µM. A digest of the protocol:
(§1)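 Primary qHTS used for cherry-picking: cells at 500/well, library compounds for 48 h (37C, 5% CO2), luminescent ATP assay.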
(Cellular ATP, detected with luciferase, serves as a proxy for viable cell number.)
Regarding `CC(C)OC(=O)CCCC=CC[C@@H]1[C@H](C=C[C@@H](O)COc2cccc(C(F)(F)F)c2)[C@H](O)C[C@@H]1O`, the Potency is 14.8 µM (active).

On to `N[C@H](CSC(c1ccccc1)(c1ccccc1)c1ccccc1)C(=O)O`, for which the Potency is 7.43 µM (active).

`CC=CC(=O)N(CC)c1ccccc1C`: the Potency result was “inactive”.

For the compound `N#CC(=C(N)Sc1ccccc1N)C(C#N)=C(N)Sc1ccccc1N`, the Potency was 16.6 µM (active).

In the case of `CC1(C)CCC[C@@]2(C)[C@@H]1CC[C@@]1(C)OC(=O)C[C@H]21`, the Potency result is “inactive”.

For the compound `CCc1ccc(C=C2SC(=S)NC2=O)cc1`, the Potency result was “inactive”.

In the case of `C[C@]12CC[C@@H]3c4ccc(O)cc4CC[C@H]3[C@H]1C[C@@H](O)[C@H]2O`, the Potency is 2.64 µM (active).

As for `Cc1ccc(F)c(NC(=O)Nc2ccc(-c3cccc4[nH]nc(N)c34)cc2)c1`, the Potency was 13.2 µM (active).

Consider `NC[C@@H]1O[C@@H](O[C@H]2[C@@H](O)[C@H](O[C@@H]3[C@@H](O)[C@@H](N)C[C@H](N)[C@H]3O[C@H]3O[C@H](CN)[C@@H](O)[C@@H](O)[C@H]3N)O[C@H]2CO)[C@H](N)[C@@H](O)[C@@H]1O`, for which the Potency result is “inactive”.

As to `CCOC(=O)O[C@]1(C(=O)OCCl)CC[C@@H]2[C@H]3CCC4=CC(=O)C=C[C@]4(C)[C@@H]3[C@@H](O)C[C@@]21C`, the Potency entry is “inactive”.

For the compound `CCc1ccc(OCc2ccccc2C(=O)Nc2ccc3nc(C)cc(N)c3c2)cc1`, the Potency is 1.18 µM (active).

As to `CC=CC[C@@H](C)C(=O)[C@H]1C(=O)N[C@@H](C(C)C)C(=O)N(C)CC(=O)N(C)[C@@H](CC(C)C)C(=O)N[C@@H](C(C)C)C(=O)N(C)[C@@H](CC(C)C)C(=O)N[C@@H](C)C(=O)N[C@H](C)C(=O)N(C)[C@@H](CC(C)C)C(=O)N(C)[C@@H](CC(C)C)C(=O)N(C)[C@@H](C(C)C)C(=O)N1C`, the Potency was 23.5 µM (active).

Take `CCCCCCCCCCCC1=C(O)C(=O)C=C(O)C1=O`: the Potency is 3.32 µM (active).

As to `O=C1c2c(O)cc(O)cc2O[C@H](c2cc(O)c(O)c(O)c2)[C@H]1O`, the Potency result was “inactive”.

Turning to `C[C@@H]1CCN(C(=O)CC#N)C[C@H]1N(C)c1ncnc2[nH]ccc12`, the Potency result was “inactive”.

Consider `N[C@@]1(C(=O)O)CS(=O)(=O)[C@H]2[C@H](C(=O)O)[C@H]21`, for which the Potency was 9.35 µM (active).

On to `CC[C@@]1(O)C[C@H](O[C@H]2C[C@H](N(C)C)[C@H](O[C@H]3C[C@H](O)[C@H](O[C@H]4CCC(=O)[C@H](C)O4)[C@H](C)O3)[C@H](C)O2)c2c(cc3c(c2O)C(=O)c2c(O)cccc2C3=O)[C@@H]1C(=O)OC`, for which the Potency is 0.0662 µM (active).

For `Cc1c(O)cccc1C(=O)N[C@@H](CSc1ccccc1)[C@H](O)CN1C[C@H]2CCCC[C@@H]2C[C@@H]1C(=O)NC(C)(C)C`, the Potency was 20.9 µM (active).

Turning to `CN(C)c1cc(NC(=O)CNC(C)(C)C)c(O)c2c1C[C@@H]1C[C@H]3[C@H](N(C)C)C(=O)C(C(N)=O)=C(O)[C@@]3(O)C(=O)C1=C2O`, the Potency entry was “inactive”.

Take `Cc1[nH]c(C=C2C(=O)Nc3ccc(S(=O)(=O)Cc4c(Cl)cccc4Cl)cc32)c(C)c1C(=O)N1CCC[C@H]1CN1CCCC1`: the Potency was 5.9 µM (active).

Take `OC[C@H]1O[C@@H](n2cnc3c2NC=NC[C@@H]3O)C[C@H]1O`: the Potency result was “inactive”.

As for `Cc1nnc(C(C)C)n1C1C[C@H]2CC[C@@H](C1)N2CC[C@H](NC(=O)C1CCC(F)(F)CC1)c1ccccc1` (stereo not given in full), the Potency is 16.6 µM (active).

Consider `CC1(C)S[C@H]2[C@H](NC(=O)[C@@H](N)c3ccc(O)cc3)C(=O)N2[C@@H]1C(=O)O`, for which the Potency entry is “inactive”.

Take `O=C(CCc1ccc(O)cc1)c1c(O)cc(O)cc1O[C@@H]1O[C@H](CO)[C@H](O)[C@H](O)[C@H]1O`: the Potency result is “inactive”.

In the case of `CO[C@H]1C=CC=C(C)C(=O)NC2=CC(=O)C(NCCN(C)C)=C(C[C@@H](C)C[C@H](OC)[C@@H](O)[C@@H](C)C=C(C)[C@@H]1OC(N)=O)C2=O`, the Potency is 0.0469 µM (active).

Consider `CCN(CC)CCOc1ccc(C(=C(Cl)c2ccccc2)c2ccccc2)cc1`, for which the Potency is 29.6 µM (active).

The next assay can be described thus: Quantitative High-Throughput drug screen in 47 multiple myeloma cell lines against the NCATS MIPE library collection: EJM_DSMZ cell viability assay (AID 1918926; also: nearly all actives have a fitted effect of over 30% in size). The note with it: EJM myeloma cell viability, CellTiter-Glo ATP, 48 h; series mostly up to 45.8 µM. The method, boiled down: as §1
As to `Cn1cc(C=C2C(=O)Nc3cccnc32)c2ccccc21`, the Potency result is “inactive”.

Consider `CN(C)CCC=C1c2ccccc2COc2ccc(CC(=O)O)cc21`, for which the Potency result is “inactive”.

For the compound `N[C@H](CSC(c1ccccc1)(c1ccccc1)c1ccccc1)C(=O)O`, the Potency was 18.7 µM (active).

`CC=CC(=O)N(CC)c1ccccc1C`: the Potency entry was “inactive”.

Consider `N#CC(=C(N)Sc1ccccc1N)C(C#N)=C(N)Sc1ccccc1N`, for which the Potency is 10.5 µM (active).

`CC1(C)CCC[C@@]2(C)[C@@H]1CC[C@@]1(C)OC(=O)C[C@H]21`: the Potency entry is “inactive”.

As to `CCc1ccc(C=C2SC(=S)NC2=O)cc1`, the Potency result was “inactive”.

As to `NC[C@@H]1O[C@@H](O[C@H]2[C@@H](O)[C@H](O[C@@H]3[C@@H](O)[C@@H](N)C[C@H](N)[C@H]3O[C@H]3O[C@H](CN)[C@@H](O)[C@@H](O)[C@H]3N)O[C@H]2CO)[C@H](N)[C@@H](O)[C@@H]1O`, the Potency result is “inactive”.

As for `CCOC(=O)O[C@]1(C(=O)OCCl)CC[C@@H]2[C@H]3CCC4=CC(=O)C=C[C@]4(C)[C@@H]3[C@@H](O)C[C@@]21C`, the Potency entry is “inactive”.

With `O=C1NC(=O)C(=Cc2cccc(C(F)(F)F)c2)S1`, the Potency was 20.9 µM (active).

For `O=c1ccn([C@@H]2O[C@H](CO)[C@H](O)[C@H]2O)c(=O)[nH]1`, the Potency result is “inactive”.

Regarding `CCc1ccc(OCc2ccccc2C(=O)Nc2ccc3nc(C)cc(N)c3c2)cc1`, the Potency was 7.43 µM (active).

For `CC=CC[C@@H](C)C(=O)[C@H]1C(=O)N[C@@H](C(C)C)C(=O)N(C)CC(=O)N(C)[C@@H](CC(C)C)C(=O)N[C@@H](C(C)C)C(=O)N(C)[C@@H](CC(C)C)C(=O)N[C@@H](C)C(=O)N[C@H](C)C(=O)N(C)[C@@H](CC(C)C)C(=O)N(C)[C@@H](CC(C)C)C(=O)N(C)[C@@H](C(C)C)C(=O)N1C`, the Potency result is “inactive”.

Turning to `OC[C@H]1O[C@@H](Oc2cc(O)cc(C=Cc3ccc(O)cc3)c2)[C@H](O)[C@@H](O)[C@H]1O`, the Potency was 4.69 µM (active).

Consider `O=C1c2c(O)cc(O)cc2O[C@H](c2cc(O)c(O)c(O)c2)[C@H]1O`, for which the Potency is 1.66 µM (active).

Consider `C[C@@H]1CCN(C(=O)CC#N)C[C@H]1N(C)c1ncnc2[nH]ccc12`, for which the Potency entry was “inactive”.

For the compound `N[C@@]1(C(=O)O)CS(=O)(=O)[C@H]2[C@H](C(=O)O)[C@H]21`, the Potency result is “inactive”.

Take `NC1CCC(Nc2nc(Nc3ccc(C(=O)N4CCCCC4)cc3)c3ncn(-c4cccc(F)c4)c3n2)CC1` (stereo not given): the Potency result is “inactive”.

On to `CC[C@H]1OC(=O)[C@H](C)[C@@H](O[C@H]2C[C@@](C)(OC)[C@@H](O)[C@H](C)O2)[C@H](C)[C@@H](O[C@@H]2O[C@H](C)C[C@H](N(C)C)[C@@H]2O)[C@](C)(O)C[C@@H](C)CN(C)[C@H](C)[C@@H](O)[C@]1(C)O`, for which the Potency result was “inactive”.

With `CC[C@@]1(O)C[C@H](O[C@H]2C[C@H](N(C)C)[C@H](O[C@H]3C[C@H](O)[C@H](O[C@H]4CCC(=O)[C@H](C)O4)[C@H](C)O3)[C@H](C)O2)c2c(cc3c(c2O)C(=O)c2c(O)cccc2C3=O)[C@@H]1C(=O)OC`, the Potency was 0.469 µM (active).

With `Cc1c(O)cccc1C(=O)N[C@@H](CSc1ccccc1)[C@H](O)CN1C[C@H]2CCCC[C@@H]2C[C@@H]1C(=O)NC(C)(C)C`, the Potency was 23.5 µM (active).

Take `O=c1c(-c2ccc(O)cc2)coc2cc(O[C@@H]3O[C@H](CO)[C@H](O)[C@H](O)[C@H]3O)ccc12`: the Potency entry was “inactive”.

In the case of `CN(C)c1cc(NC(=O)CNC(C)(C)C)c(O)c2c1C[C@@H]1C[C@H]3[C@H](N(C)C)C(=O)C(C(N)=O)=C(O)[C@@]3(O)C(=O)C1=C2O`, the Potency result was “inactive”.

On to `CC1(C)O[C@H]2C[C@@H]3[C@H]4CCC5=CC(=O)C=C[C@]5(C)[C@@]4(F)[C@@H](O)C[C@]3(C)[C@]2(C(=O)CO)O1`, for which the Potency result was “inactive”.

Regarding `CC1(C)S[C@H]2[C@H](NC(=O)[C@@H](N)c3ccc(O)cc3)C(=O)N2[C@@H]1C(=O)O`, the Potency entry is “inactive”.

As for `O=C(NOCC(O)CO)c1cc(Br)c(F)c(F)c1Nc1ccc(I)cc1F` (stereo not given), the Potency result is “inactive”.

For the compound `O=C(CCc1ccc(O)cc1)c1c(O)cc(O)cc1O[C@@H]1O[C@H](CO)[C@H](O)[C@H](O)[C@H]1O`, the Potency entry was “inactive”.

With `C[N+](C)(C)CC(=O)O`, the Potency result was “inactive”.

With `CO[C@H]1C=CC=C(C)C(=O)NC2=CC(=O)C(NCCN(C)C)=C(C[C@@H](C)C[C@H](OC)[C@@H](O)[C@@H](C)C=C(C)[C@@H]1OC(N)=O)C2=O`, the Potency is 1.48 µM (active).
